Hits are enriched below; roughly 18% of the tested compounds scored in any of these assays.
HepG2 tox = HepG2 cytotoxicity, counter-screen for TGF-b inhibitors. HepG2 CAGA-GFP viability, ATP luminescence, 18 h. Potency, µM (titrated, usually from 46.1 µM), inactives show at the top dose activity change, negative = cytotoxicity, hits mostly cytotoxic. 410,000 compounds, 0.76% hits. AID 588856; note: potency is the fitted concentration of half-maximal effect
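CellTiter-Glo luminescence gave cytotoxicity after 18 hours at 37 degrees C. The cells were HepG2 CAGA-GFP in 1% FBS DMEM, stimulated with 500 pg/mL TGF-beta after compound addition. %Activity was normalised to no-cell wells (complete cell-killing) and DMSO (no toxicity), and curves were fitted and classified.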
IL-1B inflam inh = inflammasome signaling inhibition, IL-1 beta readout. THP-1 LPS/ATP IL-1B secretion, AlphaLISA, 16 h; stronger effect = lower value. activity change, % at 57.5 µM. 360,000 compounds, 4.7% hits. AID 743279; in the data active = activity change below about -50%; inconclusive = mostly about -30% to -49%; note: % is set by controls: 0 for no effect and ±100 for the full control effect
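Secreted IL-1B measured by AlphaLISA bead assay after 16 h compound exposure of THP-1 cells; compounds (final up to 57.5 uM) added 1 h before LPS (250 ng/mL) and ATP (1.25 mM) stimulation; lower signal means less secretion.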
TDP1 block = inhibitors of human tyrosyl-DNA phosphodiesterase TDP1 | recombinant TDP1, AlphaScreen DNA substrate cleavage | Potency, µM (highest dose often 130 µM), for the others: at the highest dose activity change, negative = inhibition, most hits filed as inhibitors | 350,000 compounds, 0.28% hits | Q9NUW8; note: potency is the fitted concentration of half-maximal effect; % is set by controls: 0 for no effect and ±100 for the full control effect; nearly all actives have a fitted effect of over 40% in size
Target sequence (Q9NUW8 whole entry, looked up): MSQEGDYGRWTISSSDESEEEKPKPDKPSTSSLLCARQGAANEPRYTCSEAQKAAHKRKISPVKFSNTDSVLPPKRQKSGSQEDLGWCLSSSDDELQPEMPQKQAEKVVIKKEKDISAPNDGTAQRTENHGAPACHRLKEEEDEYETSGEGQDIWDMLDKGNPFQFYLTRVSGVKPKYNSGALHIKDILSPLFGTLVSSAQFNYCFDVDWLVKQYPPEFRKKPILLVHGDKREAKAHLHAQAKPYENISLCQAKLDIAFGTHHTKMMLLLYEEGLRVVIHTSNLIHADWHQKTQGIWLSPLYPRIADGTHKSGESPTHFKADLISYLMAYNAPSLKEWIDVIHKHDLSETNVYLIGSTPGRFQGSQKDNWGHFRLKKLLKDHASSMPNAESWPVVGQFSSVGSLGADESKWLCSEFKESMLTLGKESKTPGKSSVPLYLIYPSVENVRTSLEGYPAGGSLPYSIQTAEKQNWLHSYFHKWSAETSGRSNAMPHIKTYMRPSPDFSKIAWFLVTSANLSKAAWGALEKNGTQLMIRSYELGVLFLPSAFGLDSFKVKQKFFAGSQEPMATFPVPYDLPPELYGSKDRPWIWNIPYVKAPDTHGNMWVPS
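AlphaScreen read-out: signal falls as enzyme removes the 3' tyrosine-FITC from a 5'-biotinylated DNA oligo (15 nM, 5 min, RT). Enzyme was E. coli-made recombinant Tdp1 at 1 nM, exposed to compound for 15 min beforehand; beads 10 ug/ml, 10 min.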
TDP1 cell noCPT = qHTS for Inhibitors of human tyrosyl-DNA phosphodiesterase 1 (TDP1): qHTS in cells in absence of CPT. DT40 Tdp1-/- hTDP1 cells, no CPT, ATP luminescence, 48 h. Potency, µM (top dose mostly 46.2 µM), inactives show top-dose activity change, negative = growth inhibition, hits mostly inhibitors. 420,000 compounds, 15% hits. AID 686978, 2013; note: potency is the fitted concentration of half-maximal effect; % is set by controls: 0 for no effect and ±100 for the full control effect; nearly all actives have a fitted effect of over 55% in size
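Readout: luminescence from CellTiter-Glo after 30 min in the dark at RT. Cells: DT40 Tdp1-/- with stable hTDP1, 400/well. Exposure: compounds alone, ≥48 hr, 37 °C.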
DT40 TDP1 CPT = growth inhibition of DT40 Tdp1-/-;hTDP1 cells with camptothecin (screen for TDP1 inhibitors); chicken DT40 Tdp1-/-;hTDP1 cells + 20 nM CPT, ATP luminescence, 48 h; Potency, µM (series often up to 46.2 µM), without a hit: at the top dose activity change, negative = growth inhibition, most hits filed as inhibitors; 420,000 compounds, 12% hits; AID 686979; note: potency is the fitted concentration of half-maximal effect; % is set by controls: 0 for no effect and ±100 for the full control effect; nearly all actives have a fitted effect of over 55% in size
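Cell growth measured by CellTiter-Glo luminescence after a minimum 48 h, 37 C compound exposure with 20 nM CPT in Tdp1-knockout DT40 cells stably expressing hTDP1, seeded 400/well; qHTS titration format.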
TGFb inhibitor = inhibitors of TGF-b signaling. HepG2 CAGA-GFP TGF-b/SMAD3 reporter, GFP fluorescence, 18 h; TGF-beta stimulated, 500 pg/mL final. Potency, µM (doses to about 46.1 µM), without a hit: at the highest dose activity, negative = inhibition, actives largely listed as inhibitors. 410,000 compounds, 1.2% hits; note: potency is the fitted concentration of half-maximal effect; % is set by controls: 0 for no effect and ±100 for the full control effect; nearly all actives have a fitted effect of over 65% in size
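HEPG2 CAGA-GFP cells (1000/well, DMEM with 1% FBS) were pre-incubated 2 h at 37 degrees C, given compound by pin tool, then stimulated with TGF-beta at 500 pg/mL final for 18 h before per-cell GFP fluorescence imaging.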
Active calls of the source: *; ? = inconclusive; / = no result shown; ! = a repeat was not active; [ ] = dose if it differs, or a comment. Unless noted, calls come from the whole dose curve; as a rule, active = well fitted curve in the direction sought with a large enough effect; inconclusive = small, poorly fitted or top-dose-only effect, or another doubt; inactive = no such curve, though single readings can be large; an effect the other way counts as inactive or inconclusive.

SMILES	HepG2 tox	IL-1B inflam inh	TDP1 block	TDP1 cell noCPT	DT40 TDP1 CPT	TGFb inhibitor
CN(CC(=O)Nc1ccc(Cl)c(C(F)(F)F)c1)C(=O)CCCNC(=O)c1ccc(Cl)cc1	-18%	-22	0%	15µM*	21µM*	?
CCNc1nc(NCC)n2c(SCC(=O)Nc3ccccc3F)nnc2n1	7%	-12	/	-7%	-15%	2%
CCc1ccc(NC(=O)CSc2nc(C)c(C(=O)Nc3ccccc3)c(-c3ccc(OC)c(OC)c3)c2C#N)cc1	-16%	/	2%[12.3 µM]	4%	-2%	-14%
COc1ccc(Cl)cc1NS(=O)(=O)c1cc(Br)cc2c1N(C(=O)C1CC1)CC2	-1%	/	12%	?	?	-16%
COc1ccc(C(=O)N[C@H](C(=O)OCC(=O)NC(=O)c2cccn2C)C(C)C)cc1	1%	24	8%	-26%	-9%	2%
CC(C)C(=O)N1CCN(c2ccc(NC(=O)c3ccc4c(c3)OCCO4)cc2)CC1	-29%	9	-8%	1%	4%	-14%
Cc1ccc(NC(=O)CN2C(=O)CC(C)S(=O)(=O)c3ccccc32)cc1 (configuration not stated)	-4%	-8	2%	24%	-1%	2%
COc1ccc(-c2cc(NC=O)c3ncc(-c4cccc(C(F)(F)F)c4)n3c2)cc1OC	-45%	-63*	/	21µM*	23µM*	-14%
Cc1ccc(CN2C(=O)C(F)(F)Oc3ccc(C)cc32)cc1	6%	36	/	-2%	-6%	4%
CN(CC(=O)Nc1ccc(F)cc1)C(=O)c1cc(-c2ccco2)nc2ccccc12	-6%	-14	/	?	-6%	0%
COc1ccc(C2CC(c3ccccc3)=NN2C(=O)CN2CCN(Cc3ccccc3)CC2)cc1 (configuration not stated)	0%	-66*	5%	26µM*	?	17%
Cc1ccc(-c2nnc3n2N=C(c2ccccc2)CS3)cc1	5%	40	11%	-15%	-20%	21%
Cc1cc(C(=O)N=Nc2c(O)n(C(C)C)c3ccccc23)n[nH]1	4%	-7	3%	18µM*	?	-16%
CCCc1ccc(C(=O)NC(=O)c2ccccc2O)cc1	-18%	34	1%	2.9µM*	2.3µM*	-16%
C=C1C(=O)c2sccc2C(c2ccc(OC)c(OC)c2)C1COC(C)=O (configuration not stated)	4.5µM*	-101*	/	0.23µM*	0.52µM*	0.71µM*
COc1ccc(/C=C/C(=O)Nc2ccc(-n3nncc3-c3ccccc3)cc2)cc1OC	5%	4	6%	8.2µM*	21µM*	3%
COc1cc(C(=O)Nc2nc(C)c(Cc3ccc4c(c3)OCO4)s2)cc(OC)c1OC	2%	-10	-4%	2.1µM*	1.3µM*	?
CC(C)Cn1c(SCC(N)=O)nnc1-c1cccc(S(=O)(=O)N2CCOCC2)c1	-2%	-4	2%	0%	10%	5%
O=C(NCc1cccnc1)c1ccc(-c2cc3ccccc3oc2=O)cc1	0%	-22	/	?	12µM*	-2%
COc1cccc2sc(N(Cc3cccnc3)C(=O)c3ccc(S(=O)(=O)N(C)C)cc3)nc12	1%	/	3%	?	?	-3%
CC1CCN(S(=O)(=O)c2ccc(C(=O)N3CCCC3C(=O)O)cc2)CC1 (configuration not stated)	-2%	-9	-3%[56.1 µM]	19%	-1%	20%
CN(C)S(=O)(=O)N1CCC(Oc2ccc(C(=O)N3C[C@H]4CC[C@H]3C4)cc2)CC1	-16%	12	3%	21µM*	12µM*	-7%
COC(=O)CC1[C@@]2(C)C[C@]34OC5(C)OC6(C7CC(=O)OC(c8ccoc8)[C@]7(C)CCC6(O5)[C@]13C)C(OC(C)=O)[C@]4(OC(C)=O)C2OC(C)=O (some centres not stated)	/	/	14%[56.1 µM]	1%	-3%	/
O=C(COc1ccccc1)NNc1c2ccccc2nc2ccccc12	-40%	-23	0%	13µM*	?	?
COc1cccc(CNc2ccc(F)c(Cl)c2)c1	2%	-17	0%	-16%	-8%	0%
SMILES	HepG2 tox	IL-1B inflam inh	TDP1 block	TDP1 cell noCPT	DT40 TDP1 CPT	TGFb inhibitor
COc1ccccc1C(=O)Nc1ccc(N2CCN(C(C)=O)CC2)cc1	-1%	-56*	2%	-7%	3%	-2%
COc1ccc(NC(=O)COc2ccc(C)nc2[N+](=O)[O-])cc1S(N)(=O)=O	-3%	-15	1%	?	9.2µM*	19%
Cc1ccc(-n2c(C)cc(C(=O)CSc3n[nH]c(N)n3)c2C)cc1	-4%	9	7%	13µM*	?	-30%
Cc1cc(N)cc(C)c1-c1c(Br)cc(N)cc1Br	-33%	14	/	18µM*	13µM*	?
CCOc1ccc(OCC)c(Nc2nc3ccc(Cl)cc3n3cnnc23)c1	1%	/	3%	?	?	/
CNC(=O)c1cc2c(-c3ccccc3)nn(C)c2s1	-13%	-11	/	21µM*	?	1%
COc1ccc(C(=O)Nn2c(SCC(=O)NC3CCCCC3)nc3ccccc3c2=O)cc1	-23%	?	5%	-15%	2%	9%
CN1/C(=C\C=C(/C#N)C(=O)Nc2ccccc2F)C(C)(C)c2ccccc21	12%	3	-8%	-26%	-34%	11%
O=c1[nH]c(/C(=N\O)c2ccccc2)no1	-27%	-17	2%	15µM*	?	2%

Screens as filed in PubChem.
